In the supplement of paper PMC13380429:

Tested on: Vero E6 infected with SARS-CoV-2
Experiment: inhibition of SARS-CoV-2 cytopathic effect; higher = more antiviral protection, active = above 15
Conditions: 48 h

Measured: inhibition of SARS-CoV-2 cytopathic effect

CC(C)[C@@H](C(=O)Nc1nccs1)c1ccc(Cl)cc1
inactive: 1 nM 0.5% | 8.33 nM 0.66% | 100 nM 1.05% | 833.33 nM 1.87% | 10000 nM 1.55%

CC(=O)NC[C@H]1CN(c2ccc(-c3ccc(CNCc4cnn[nH]4)cc3)c(F)c2)C(=O)O1 [radezolid]
inactive: 1 nM -1.38% | 8.33 nM 0.58% | 100 nM 2.16% | 833.33 nM -0.64% | 10000 nM 2.43%

CC1C=CC=CCCC=CC=CC=CC=CC(OC2OC(C)C(O)C(N)C2O)CC2OC(O)(CC(O)C(O)CCC(O)CC(O)CC(O)CC(=O)OC(C)C(C)C1O)CC(O)C2C(=O)O (stereo not given) [nystatin]
inactive: 1 nM 0.06% | 8.33 nM -1.74% | 100 nM -1.14% | 833.33 nM -1.11% | 10000 nM 3.99%

Cn1c(=O)c2c(ncn2CC2OCCO2)n(C)c1=O [doxofylline]
inactive: 1 nM -0.49% | 8.33 nM -2.41% | 100 nM -0.01% | 833.33 nM -1.59% | 10000 nM -0.77%

COc1cc2c(CCNC(C)=O)c[nH]c2cc1Cl [6-chloromelatonin]
inactive: 1 nM 0.92% | 8.33 nM 0.78% | 100 nM -1.78% | 833.33 nM 4.57% | 10000 nM -13.2%

CC(=O)O[C@]1(C(C)=O)CC[C@H]2[C@@H]3CCC4=CC(=O)CCC4=C3[C@@H](c3ccc(N(C)C)cc3)C[C@@]21C [Ulipristal acetate]
inactive: 1 nM 4.79% | 8.33 nM 2.62% | 100 nM 1.8% | 833.33 nM 7.36% | 10000 nM 12.9%

CO[C@@H](C(=O)N1Cc2[nH]nc(NC(=O)c3ccc(N4CCN(C)CC4)cc3)c2C1)c1ccccc1 [danusertib]
inactive: 1 nM 2.82% | 8.33 nM 2.41% | 100 nM -1.12% | 833.33 nM -0.08% | 10000 nM -3.74%

Cc1occc(=O)c1[O-].Cc1occc(=O)c1[O-].[O]=[V+2] [bis(maltolato)oxovanadium(IV)]
inactive: 1 nM 1.28% | 8.33 nM 1.37% | 100 nM 0.44% | 833.33 nM -2.57% | 10000 nM -1.02%

CC[N+](C)(CC)CCC[n+]1c(-c2ccccc2)c2cc(N)ccc2c2ccc(N)cc21 [propidium-iodide]
inactive: 1 nM -1.36% | 8.33 nM -0.29% | 100 nM 3.2% | 833.33 nM 2.34% | 10000 nM 2.62%

CC(=O)NCC(=O)N[C@H](CCC(=O)O)C(=O)O [N-acetylglycyl-D-glutamic-acid]
inactive: 1 nM 1.3% | 8.33 nM -0.41% | 100 nM -0.4% | 833.33 nM -0.04% | 10000 nM 1.12%

CNC(=O)CN(CCN(CCN(CC(=O)[O-])CC(=O)NC)CC(=O)[O-])CC(=O)[O-].[Gd+3] [gadodiamide]
inactive: 1 nM -0.88% | 8.33 nM -0.45% | 100 nM -3.37% | 833.33 nM -0.21% | 10000 nM 1.36%

Cn1c(=O)c(F)c(Nc2ccc(I)cc2F)c2c(=O)n(C[C@@H](O)CO)cnc21
inactive: 1 nM -3.03% | 8.33 nM -6.23% | 100 nM -11% | 833.33 nM -11.6% | 10000 nM -12.3%

Cc1ccc2c(=O)c3ccccc3n(CCCN)c2c1C
inactive: 1 nM 3.67% | 8.33 nM 4.23% | 100 nM -0.41% | 833.33 nM 1.46% | 10000 nM -13.1%

COc1cccc([C@@H](C)NCCCc2ccccc2Cl)c1 [tecalcet]
inactive: 1 nM 1.64% | 8.33 nM 1.12% | 100 nM 3.52% | 833.33 nM -0.64% | 10000 nM -3.1%

CCNC(=O)C[C@@H]1N=C(c2ccc(Cl)cc2)c2cc(OC)ccc2-n2c(C)nnc21
inactive: 1 nM -1.97% | 8.33 nM -1.13% | 100 nM 0.74% | 833.33 nM -0.08% | 10000 nM -9.5%

Cc1nc2sccn2c(=O)c1CCN1CCC(=C(c2ccccc2)c2ccc(F)cc2)CC1
inactive: 1 nM 1.18% | 8.33 nM -2.89% | 100 nM 0.46% | 833.33 nM 2.57% | 10000 nM 1.02%

COc1ccccc1CC(=N)N1C[C@@H]2C(=O)CCC(c3ccccc3)(c3ccccc3)[C@@H]2C1
inactive: 1 nM -0.54% | 8.33 nM 2.21% | 100 nM 1.93% | 833.33 nM 3.76% | 10000 nM -2.17%
